Laboratory results as given in PubChem BioAssay (NCATS).
Results filed as inconclusive are left out. Active and inactive are the calls of the source. Calls come from the whole dose curve; as a rule, active = well fitted inhibition curve with a large enough effect; inconclusive = small, poorly fitted or top-dose-only effect; inactive = flat fitted curve, though single readings scatter. Where a SMILES comes first, the peptide text is derived from it. Bridges are numbered along the chain shown (N, C = ends). [ ]: non-standard residue; d: D form. The star is where a group is joined. X1 = CC[C@@H](C)[C@@H](N)C1=N[C@H](C(=O)*)CS1; d(aIle) = CC[C@H](C)[C@@H](N)C(=O)O; dOrn = NCCC[C@@H](N)C(=O)O

Columns and labels:
[1] = Drug repurposing screens with cells derived from glioblastoma tumor samples (AID 1345199); settings: GBM patient neurospheres viability, ATP luminescence, 48 h; note: nearly all actives have a fitted effect of over 40% in size
Method in brief: (§1)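 Primary testing used CD133+ neurospheres from four GBM patients, seven concentrations, 48 h exposure and ATP-based viability; confirmation added three slower-growing patient lines.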

[2] = test system: astro; experiment: as above; settings: viability, ATP luminescence, 48 h; series mostly up to 45.9 µM
Method in brief: as §1

[3] = at 45.9 µM (top of the series), tumour line B
[4] = at 45.9 µM (top of the series), tumour line D
[5] = at 46 µM (top of the series), tumour line A
[6] = at 46.1 µM (top of the series), tumour line C
[7] = at 20 µM (top of the series), tumour line C
[8] = at 21.2 µM (top of the series), tumour line B
[9] = at 21.2 µM (top of the series), tumour line D
[10] = at 21.3 µM (top of the series), tumour line A
% is set by controls: 0 for no effect and ±100 for the full control effect; potency is the fitted concentration of half-maximal effect.

CC(/C=C/C=C(\C)C(=O)O[C@@H]1O[C@H](CO[C@@H]2O[C@H](CO)[C@@H](O)[C@H](O)[C@H]2O)[C@@H](O)[C@H](O)[C@H]1O)=C\C=C\C=C(C)\C=C\C=C(/C)C(=O)O[C@@H]1O[C@H](CO[C@@H]2O[C@H](CO)[C@@H](O)[C@H](O)[C@H]2O)[C@@H](O)[C@H](O)[C@H]1O
inactive: activity, negative = cell killing [1, 3] -13.5% | activity, negative = cell killing [1, 4] 5.42% | activity, negative = cell killing [1, 5] -21.7% | activity, negative = cell killing [1, 6] 10.7%

O.O.O.O.O.O.O.O=S(=O)([O-])[O-].[Co+2]
inactive: activity, negative = cell killing [1, 3] -22.6% | activity, negative = cell killing [1, 4] 15.1% | activity, negative = cell killing [1, 5] -23.8% | activity, negative = cell killing [1, 6] 10.4% | Potency [2]

CCCOC(=O)c1ccccc1O
inactive: activity, negative = cell killing [1, 3] -5.91% | activity, negative = cell killing [1, 4] 2.55% | activity, negative = cell killing [1, 5] -23.3% | activity, negative = cell killing [1, 6] -5.92%

COc1cc(C)c(/C=C/C(C)=C/C=C/C(C)=C/C(=O)O)c(C)c1C
inactive: activity, negative = cell killing [1, 3] -16.3% | activity, negative = cell killing [1, 4] 8.72% | activity, negative = cell killing [1, 6] -9.52%

CCCCC(=O)O[C@H]1CC[C@H]2[C@@H]3CCc4cc(O)ccc4[C@H]3CC[C@]12C
active: Potency ([1]; tumour line A) 28.2 µM | Potency ([1]; tumour line D) 11.2 µM
inactive: activity, negative = cell killing [1, 3] -20.6% | activity, negative = cell killing [1, 6] 8.7%

CC[C@@H](C)[C@@H](N)C1=N[C@H](C(=O)N[C@@H](CC(C)C)C(=O)N[C@@H](CCC(=O)O)C(=O)N[C@@H](C(=O)N[C@@H]2CCCCNC(=O)[C@@H](CC(N)=O)NC(=O)[C@@H](CC(=O)O)NC(=O)[C@@H](Cc3cnc[nH]3)NC(=O)[C@@H](Cc3ccccc3)NC(=O)[C@@H]([C@H](C)CC)NC(=O)[C@@H](CCCN)NC2=O)[C@@H](C)CC)CS1 (X1-LE[d(aIle)][dK][dOrn][dI][dF][dH][dD][dN]; lactam 4-C)
inactive: activity, negative = cell killing [1, 7] 4.06% | activity, negative = cell killing [1, 8] -2.34% | activity, negative = cell killing [1, 9] -0.888% | activity, negative = cell killing [1, 10] -20.3% | activity, negative = cell killing [1, 3] -12.2% | activity, negative = cell killing [1, 4] -10.9% | activity, negative = cell killing [1, 5] -25% | activity, negative = cell killing [1, 6] 23.1%

NCCCC[C@H](N)C(=O)O
inactive: activity, negative = cell killing [1, 3] -13.6% | activity, negative = cell killing [1, 4] 9.14% | activity, negative = cell killing [1, 5] -18.9% | activity, negative = cell killing [1, 6] 9.67%

CC(=O)N[C@@H]1C(O[C@H]2O[C@H](C(=O)O)C(O)[C@H](O)[C@H]2O)[C@H](O)[C@@H](CO)O[C@H]1O[C@@H]1C(C(=O)O)O[C@@H](O[C@H]2[C@H](O)[C@@H](CO)OC(O)[C@@H]2NC(C)=O)[C@H](O)[C@H]1O (some centres undefined)
inactive: activity, negative = cell killing [1, 3] -6.99% | activity, negative = cell killing [1, 4] -9.84% | activity, negative = cell killing [1, 5] -10.4% | activity, negative = cell killing [1, 6] -7.36%

Cc1ccc(S(=O)(=O)NC(=O)N[C@@H](C)Cc2ccccc2)cc1
inactive: activity, negative = cell killing [1, 3] -12% | activity, negative = cell killing [1, 4] -19.4% | activity, negative = cell killing [1, 6] -17.1%

NC(=O)Oc1ccc(Cc2ccccc2)cc1
inactive: activity, negative = cell killing [1, 3] -5.11% | activity, negative = cell killing [1, 4] -13.8% | activity, negative = cell killing [1, 6] -22.5%

CCCCC[C@H](O)/C=C/[C@H]1[C@H](O)CC(=O)[C@@H]1CCCCCCC(=O)O
inactive: activity, negative = cell killing [1, 7] 1.46% | activity, negative = cell killing [1, 8] -10.6% | activity, negative = cell killing [1, 9] -20.2%
active: Potency ([1]; tumour line A) 11.2 µM

O=C[C@H](O)[C@@H](O)[C@@H](O)[C@H](O)CO
inactive: activity, negative = cell killing [1, 3] -11.6% | activity, negative = cell killing [1, 4] 0.16% | activity, negative = cell killing [1, 6] 10.2%

C[N+]1(C)[C@@H]2CC(OC(=O)C(O)(c3cccs3)c3cccs3)C[C@H]1[C@@H]1O[C@@H]12 (some centres undefined)
inactive: activity, negative = cell killing [1, 3] -12.3% | activity, negative = cell killing [1, 4] 0.442% | activity, negative = cell killing [1, 5] -24.6% | activity, negative = cell killing [1, 6] -20.7% | Potency [2]

COc1ccc2c(c1)N(C[C@H](C)CN(C)C)c1ccccc1S2
active: Potency ([1]; tumour line A) 4.47 µM | Potency ([1]; tumour line D) 12.6 µM
inactive: activity, negative = cell killing [1, 7] 13%

CO/N=C(\C(=O)N[C@@H]1C(=O)N2C(C(=O)O)=C(CSc3nc(C)c(CC(=O)O)s3)CS[C@H]12)c1csc(N)n1
inactive: activity, negative = cell killing [1, 3] -4.93% | activity, negative = cell killing [1, 4] 3.79% | activity, negative = cell killing [1, 5] -22% | activity, negative = cell killing [1, 6] -20.8% | Potency [2]

CC(C)(C)c1ccc2c(S(=O)(=O)O)c(C(C)(C)C)ccc2c1
inactive: activity, negative = cell killing [1, 3] 0.454% | activity, negative = cell killing [1, 4] 6.66% | activity, negative = cell killing [1, 5] -27.1% | activity, negative = cell killing [1, 6] -16.6% | activity, negative = cell killing ([1]; at 91.6 µM (top of the series), tumour line B) -24.2% | activity, negative = cell killing ([1]; at 91.6 µM (top of the series), tumour line D) -20.7% | activity, negative = cell killing ([1]; at 99.2 µM (top of the series), tumour line C) -7.16% | Potency [2]

Cc1ncc(C[n+]2csc(CCO)c2C)c(N)n1
inactive: activity, negative = cell killing [1, 7] -11.7% | activity, negative = cell killing [1, 8] -7.55% | activity, negative = cell killing [1, 9] 3.61% | activity, negative = cell killing [1, 10] -16.2% | Potency [2]

NC(=O)OC[C@@H]1[C@H](NC(=O)/C(=N\OCC(=O)O)c2csc(N)n2)C(=O)N1S(=O)(=O)O
inactive: activity, negative = cell killing [1, 3] 5.57% | activity, negative = cell killing [1, 4] 5.27% | activity, negative = cell killing [1, 5] -4.61% | activity, negative = cell killing [1, 6] -1.35%

Oc1ccc(Cl)c2c1CCC2
inactive: activity, negative = cell killing [1, 3] -12.8% | activity, negative = cell killing [1, 4] -3.41% | activity, negative = cell killing [1, 6] -12.7%

CCN(CC)CCOC[C@H]1O[C@@H](O)[C@H](OCCN(CC)CC)[C@@H](O)[C@@H]1O
inactive: activity, negative = cell killing [1, 3] -9.61% | activity, negative = cell killing [1, 4] -16.5% | activity, negative = cell killing [1, 5] -26.4% | activity, negative = cell killing [1, 6] -24.8%

COc1ccc(/C=N/NC(=O)c2ccncc2)c(C(=O)O)c1OC
inactive: activity, negative = cell killing [1, 3] -18.2% | activity, negative = cell killing [1, 4] 8.03% | activity, negative = cell killing [1, 5] -30.2%

CO/N=C(\C(=O)N[C@@H]1C(=O)N2C(C(=O)O)=C(CSc3nnnn3C)CS[C@H]12)c1csc(N)n1
active: Potency ([1]; tumour line A) 11.2 µM
inactive: activity, negative = cell killing [1, 3] -10.5% | activity, negative = cell killing [1, 4] -9.07% | activity, negative = cell killing [1, 6] -27.1% | Potency [2]

c1ccc(-n2cnnn2)cc1
inactive: activity, negative = cell killing [1, 3] -15% | activity, negative = cell killing [1, 4] 5.06% | activity, negative = cell killing [1, 5] -23.5% | activity, negative = cell killing [1, 6] -0.778% | Potency [2]
